For six molecules, composite z-score and z-score results are on record in PubChem BioAssay.

The source made the active and inactive calls.

The nature of test [1]: small molecules captured by biotinylated probe aFSTL3 – biochemical, small-molecule microarray, fluorescence 635/667, stem cell growth factor project, primary screen (AID 1064).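 Also: measures binding of the biotinylated anti-FSTL3 antibody to printed compounds.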 As to conditions: higher = more signal.
Test [2] can be described thus: binders from COS7 lysate, DM2A8 probe, primary screen, torsin A project, cell lysate, small-molecule microarray, fluorescence 635/667 (AID 1065). As to conditions: higher = more signal, COS7 lysate expressing mutant human TOR1A.
Test [3] is described as follows: small molecules captured by biotinylated probe aFGF2 – biochemical, small-molecule microarray, fluorescence 635/667, stem cell growth factor project, primary screen (AID 1067).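 Also: measures binding of biotinylated aFGF2 protein to printed compounds on slides; z-score merges feature fluorescence and signal-to-noise across triplicate slides.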 Particulars: higher = more signal.
The nature of test [4]: small molecules captured by biotinylated probe aFGF10 – biochemical, small-molecule microarray, fluorescence 635/667, stem cell growth factor project, primary screen (AID 1071).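 Also: score merges 667 nm spot intensity and signal to noise from triplicate slides.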 Particulars: higher = more signal.
The target in test [5] is Neurogenic locus notch homolog protein 2 (Homo sapiens) (UniProt Q04721). Briefly: small molecules binding Notch2 protein – biochemical, small-molecule microarray, 635 nm fluorescence, stem cell growth factors, primary screen (AID 1073). Particulars: higher = more signal.
The target of test [6] is Pro-neuregulin-1, membrane-bound isoform (Homo sapiens) (UniProt Q02297). As to the kind of experiment: small molecules binding neuregulin-1 protein – biochemical, small-molecule microarray, fluorescence 635/667, psychiatric disease protein project, primary screen (AID 1075).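 Also: score combines 667 nm spot fluorescence with signal to noise.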 Particulars: NRG1 binding, 635 nm fluorescence, higher = more signal.
Pro-neuregulin-1, membrane-bound isoform (Homo sapiens), sequence (Q02297 whole entry, looked up, the tested form may be a part, canonical isoform): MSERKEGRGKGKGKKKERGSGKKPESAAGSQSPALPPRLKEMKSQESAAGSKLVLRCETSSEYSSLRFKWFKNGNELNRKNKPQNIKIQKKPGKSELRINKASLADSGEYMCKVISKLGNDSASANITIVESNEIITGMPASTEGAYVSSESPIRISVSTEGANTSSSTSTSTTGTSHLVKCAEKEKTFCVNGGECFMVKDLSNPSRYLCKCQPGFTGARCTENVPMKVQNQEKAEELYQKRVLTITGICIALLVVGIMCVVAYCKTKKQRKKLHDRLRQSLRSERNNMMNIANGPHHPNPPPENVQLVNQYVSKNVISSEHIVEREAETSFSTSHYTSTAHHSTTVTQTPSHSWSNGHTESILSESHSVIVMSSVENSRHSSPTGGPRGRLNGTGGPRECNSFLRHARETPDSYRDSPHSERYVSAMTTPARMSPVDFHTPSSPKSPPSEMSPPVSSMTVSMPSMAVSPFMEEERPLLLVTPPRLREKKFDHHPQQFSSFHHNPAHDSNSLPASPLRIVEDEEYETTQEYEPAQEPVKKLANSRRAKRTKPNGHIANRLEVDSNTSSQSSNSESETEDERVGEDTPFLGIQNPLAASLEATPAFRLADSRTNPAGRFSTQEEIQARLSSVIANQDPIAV
Test [7] relates to Neuregulin-1 EGF-like domain. As to the kind of experiment: small molecules binding NRG1 EGF domain – biochemical, small-molecule microarray, 635 nm fluorescence, primary screen (AID 1081).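 Also: binding of the protein to compounds printed on small-molecule microarray slides.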 Particulars: higher = more signal.
Test [8] is described as follows: FRG1 expression reporter modulators in myotubes – cell-based, C2C12 myotubes, firefly/Renilla luciferase, luminescence, FRG1 inhibition for FSHD, primary screen (AID 1084). As to conditions: FRG1 promoter luciferase, higher = more signal, called active from +8 up or from −8 down.
A short description of test [9]: small molecules captured by biotinylated probe aFST – biochemical, small-molecule microarray, fluorescence 635/667, stem cell growth factor project, primary screen (AID 1086).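 Also: score merges 667 nm fluorescence with signal-to-noise of each printed compound spot.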 As to conditions: higher = more signal.
Test [10] in a line: binders of probe aHhip on microarray, primary screen, stem cell growth factor project, biochemical, small-molecule microarray, fluorescence 635/667 (AID 1087).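 Also: score merges spot fluorescence at 667nm with spot signal to noise ratio.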 Particulars: higher = more signal.
In test [11] the test system is PRMT1 (protein arginine N-methyltransferase 1). Briefly: small molecules binding arginine methyltransferase PRMT1 – biochemical, small-molecule microarray, 635 nm fluorescence, primary screen (AID 1088).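 Also: binding of Prmt1 protein to compounds spotted on small-molecule microarray slides.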 As to conditions: higher = more signal.
Test [12] can be described thus: growth effects on S. cerevisiae YJM789 – YJM789 clinical isolate, OD600, 24 h, basal, primary screen (AID 1089).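 Also: growth of clinical yeast isolate S. cerevisiae YJM 789 seeded 1000 cells per well; test concentration not given here.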 Particulars: higher = more signal, called active from +8 up or from −8 down.
Test [13] in a line: S. pombe growth modifiers, basal conditions – strain 972, OD600, 24 h, no modulator, primary screen (AID 1090).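 Also: basal condition with compound alone and no growth modifier present; test concentration not given here.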 Particulars: S. pombe 972 growth, higher = more signal, called active from +8 up or from −8 down.
Test [14] is described as follows: budding yeast growth modifiers under rapamycin – strain BY4716, OD600, 96 h, primary screen (AID 1091). Also: test concentration not given here. Particulars: S. cerevisiae BY4716 + rapamycin, higher = more signal, called active from +8 up or from −8 down.
The target in test [15] is Torsin-1A-interacting protein 2 (Homo sapiens) (UniProt Q8NFQ8). As to the kind of experiment: small molecules binding lysate-expressed LULL1 – cell lysate, human LULL1 lysate, 635/667 nm fluorescence, primary screen (AID 1092).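 Also: probe is lysate of COS7 cells overexpressing human LULL1; score merges per-feature 667 nm fluorescence with signal-to-noise.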 As to conditions: small-molecule microarray, hLULL1 lysate binding, 635 nm fluorescence; higher = more signal.
Torsin-1A-interacting protein 2 (Homo sapiens), sequence (Q8NFQ8 whole entry, looked up): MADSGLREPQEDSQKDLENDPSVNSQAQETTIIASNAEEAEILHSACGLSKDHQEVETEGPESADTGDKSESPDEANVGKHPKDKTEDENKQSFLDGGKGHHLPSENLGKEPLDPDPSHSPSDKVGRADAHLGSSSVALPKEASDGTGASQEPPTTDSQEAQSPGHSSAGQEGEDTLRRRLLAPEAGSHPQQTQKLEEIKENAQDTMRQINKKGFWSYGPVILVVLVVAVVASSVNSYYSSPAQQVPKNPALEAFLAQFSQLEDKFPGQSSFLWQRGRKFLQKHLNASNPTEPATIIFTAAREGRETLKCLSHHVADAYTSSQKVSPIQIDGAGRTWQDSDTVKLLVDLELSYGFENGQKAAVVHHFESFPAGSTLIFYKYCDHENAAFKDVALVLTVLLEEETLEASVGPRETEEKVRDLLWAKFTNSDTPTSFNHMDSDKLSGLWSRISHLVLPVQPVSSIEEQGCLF
Test [16] can be described thus: optical density change of DRC41 E. coli – strain DRC41, OD650, 24 h, E. coli filamentation project, primary screen (AID 1093).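 Also: MC1000 strain lacking acrAB efflux and sulA so SOS filamentation is blocked; test concentration not given here.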 As to conditions: E. coli DRC41 growth, higher = more signal, called active from +8 up or from −8 down.
A short description of test [17]: probe aLefty2 binding to arrayed compounds – biochemical, biotinylated probe, 635/667 nm fluorescence, primary screen (AID 1094).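 Also: score merges spot fluorescence near 667 nm with spot signal-to-noise ratio.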 Particulars: small-molecule microarray, higher = more signal.
Test [18] relates to Noggin (protein binding on small-molecule microarray). Briefly: small molecules binding Noggin protein – biochemical, 635/667 nm fluorescence, primary screen (AID 1095).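 Also: score merges 667 nm feature fluorescence with signal to noise over triplicate slides.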 Particulars: 635 nm fluorescence, higher = more signal.
Test [19] has as its target Neurogenic locus notch homolog protein 3 (Homo sapiens) (UniProt Q9UM47). Briefly: small molecules binding NOTCH3 protein – biochemical, 635/667 nm fluorescence, primary screen (AID 1096). As to conditions: small-molecule microarray, 635 nm fluorescence, higher = more signal.
A short description of test [20]: probe aEGFR binding to arrayed compounds – biochemical, biotinylated probe, 635/667 nm fluorescence, primary screen (AID 1097).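 Also: probe is a biotinylated anti-EGFR antibody binding compounds printed on slides; score combines fluorescence near 667 nm and signal to noise of each spot.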 Particulars: small-molecule microarray, higher = more signal.

Neurogenic locus notch homolog protein 3 (Homo sapiens), sequence (Q9UM47 whole entry, looked up): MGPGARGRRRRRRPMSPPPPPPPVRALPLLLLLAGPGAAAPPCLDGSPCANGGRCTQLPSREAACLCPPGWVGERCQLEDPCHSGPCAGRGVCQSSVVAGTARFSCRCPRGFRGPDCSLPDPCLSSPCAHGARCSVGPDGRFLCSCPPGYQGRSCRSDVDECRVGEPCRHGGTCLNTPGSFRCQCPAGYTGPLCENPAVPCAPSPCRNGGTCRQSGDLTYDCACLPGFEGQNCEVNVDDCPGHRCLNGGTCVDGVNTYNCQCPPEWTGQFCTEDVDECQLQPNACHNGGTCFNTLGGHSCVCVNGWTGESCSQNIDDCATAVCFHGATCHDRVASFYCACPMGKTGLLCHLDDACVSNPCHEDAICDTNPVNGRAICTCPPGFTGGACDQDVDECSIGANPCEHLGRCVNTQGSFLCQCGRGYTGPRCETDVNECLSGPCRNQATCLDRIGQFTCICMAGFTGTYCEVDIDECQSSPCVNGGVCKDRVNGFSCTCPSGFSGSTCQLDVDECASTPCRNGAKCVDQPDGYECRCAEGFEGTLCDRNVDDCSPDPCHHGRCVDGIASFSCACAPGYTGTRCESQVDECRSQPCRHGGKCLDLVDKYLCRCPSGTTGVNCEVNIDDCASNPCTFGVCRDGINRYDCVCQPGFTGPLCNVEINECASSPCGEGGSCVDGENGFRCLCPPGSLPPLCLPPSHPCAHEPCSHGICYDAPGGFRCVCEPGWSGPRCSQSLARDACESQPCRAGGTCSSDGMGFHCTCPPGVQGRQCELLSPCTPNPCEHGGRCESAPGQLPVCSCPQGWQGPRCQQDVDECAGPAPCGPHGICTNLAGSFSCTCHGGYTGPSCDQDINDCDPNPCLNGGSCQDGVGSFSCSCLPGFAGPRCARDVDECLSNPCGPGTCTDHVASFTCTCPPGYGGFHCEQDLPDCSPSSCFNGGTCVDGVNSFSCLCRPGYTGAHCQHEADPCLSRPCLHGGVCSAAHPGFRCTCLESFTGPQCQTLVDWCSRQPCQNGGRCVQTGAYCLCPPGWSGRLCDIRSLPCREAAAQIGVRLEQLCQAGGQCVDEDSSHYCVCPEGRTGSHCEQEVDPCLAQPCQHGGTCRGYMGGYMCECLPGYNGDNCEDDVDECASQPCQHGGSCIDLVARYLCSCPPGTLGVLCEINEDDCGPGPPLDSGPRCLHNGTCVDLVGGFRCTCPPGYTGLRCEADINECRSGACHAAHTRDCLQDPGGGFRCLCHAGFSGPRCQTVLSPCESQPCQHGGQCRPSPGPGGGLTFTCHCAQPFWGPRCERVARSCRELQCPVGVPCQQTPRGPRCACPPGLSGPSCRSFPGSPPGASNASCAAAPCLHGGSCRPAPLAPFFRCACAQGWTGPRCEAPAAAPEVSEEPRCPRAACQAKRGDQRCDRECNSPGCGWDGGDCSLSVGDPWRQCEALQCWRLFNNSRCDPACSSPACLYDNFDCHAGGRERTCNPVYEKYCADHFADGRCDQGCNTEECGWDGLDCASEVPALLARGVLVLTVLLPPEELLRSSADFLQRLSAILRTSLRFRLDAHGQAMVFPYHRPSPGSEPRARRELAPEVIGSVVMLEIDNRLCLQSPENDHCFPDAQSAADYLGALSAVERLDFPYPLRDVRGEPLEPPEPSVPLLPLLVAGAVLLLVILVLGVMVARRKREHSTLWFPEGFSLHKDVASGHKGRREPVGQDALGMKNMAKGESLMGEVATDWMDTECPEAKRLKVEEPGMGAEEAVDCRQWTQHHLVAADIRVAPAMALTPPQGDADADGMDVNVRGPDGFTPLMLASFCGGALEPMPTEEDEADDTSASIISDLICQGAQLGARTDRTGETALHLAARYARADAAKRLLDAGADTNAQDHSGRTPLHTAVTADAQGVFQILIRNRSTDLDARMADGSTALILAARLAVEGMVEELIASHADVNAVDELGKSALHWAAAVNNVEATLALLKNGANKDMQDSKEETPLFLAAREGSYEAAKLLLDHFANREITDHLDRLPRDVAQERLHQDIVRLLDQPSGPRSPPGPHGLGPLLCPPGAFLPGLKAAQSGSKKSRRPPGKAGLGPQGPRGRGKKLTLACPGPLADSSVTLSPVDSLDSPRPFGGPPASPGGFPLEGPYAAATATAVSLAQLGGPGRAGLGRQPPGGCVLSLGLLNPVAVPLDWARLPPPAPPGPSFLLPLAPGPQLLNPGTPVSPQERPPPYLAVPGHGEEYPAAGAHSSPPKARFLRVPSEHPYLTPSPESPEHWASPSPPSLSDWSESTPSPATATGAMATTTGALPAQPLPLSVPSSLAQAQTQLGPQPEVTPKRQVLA

As to `CC[C@@H]1C=C(C(=O)O)[C@H](c2ccccc2)N1S(=O)(=O)c1ccc([N+](=O)[O-])cc1`, the composite z-score in test [1] is 0.0455; in test [2], -0.0271; in test [3] it was -0.0669; in test [4], 0.223; in test [5], 0.989; in test [6] it was 1.86. Besides, the composite z-score is 1.08 in test [7]; 0.13 in [9]; -0.0831 in test [10]; 0.372 in test [11]; 3.38 in test [15]; 0.0634 in test [17]. Also, the composite z-score is -0.297 in [18], 0.481 in test [19] and 0.0276 in test [20]. The z-score is -2.22 (inactive) in [8]; 0.308 (inactive) in test [12]; -0.434 (inactive) in test [13]; 0.632 (inactive) in test [14]; -1.86 (inactive) in test [16].
On to `CCN1C(C)=C(C(=O)OC)[C@@H](c2ccccc2)N2C(=O)[C@@]3(C(=O)OC)O[C@@]12[C@@H]1C(=O)CCC[C@@H]13`, for which the composite z-score in test [1] is -0.65; in test [2], 0.33; in test [3], -0.178; in test [4], 0.234; in test [5], -0.334; in test [6] it was -0.307. The composite z-score in [7] is 0.545; in test [9] it was -0.183; in [10], 0.351; in test [11] it was 1.12; in test [15], -0.323; in test [17] it was -0.243. Also, the composite z-score in [18] amounted to 1.57; in test [19] it was 0.135; in test [20], 0.0173. The z-score in test [8] was -0.765 (inactive); in test [12], 0.352 (inactive); in test [13] it was -1.06 (inactive); in test [14] it was 1.8 (inactive); in [16], 0.0465 (inactive).
With `CC(C)[Si](OCCCNS(=O)(=O)c1ccc(Br)cc1)(C(C)C)C(C)C`, the composite z-score in [1] was -0.491; in test [2] it was 0.231; in test [3], -0.0529; in test [4] it was 0.962; in test [5], 1.43; in [6], 0.344. Further, the composite z-score was 0.468 in [7]; 0.623 in test [9]; -0.0645 in test [10]; 0.807 in [11]; 0.716 in test [15]; 0.0278 in test [17]. Besides, the results for the composite z-score in [18], in test [19] and in test [20] were 0.578, 1.11 and 0.0298, respectively. Also, the z-score in test [8] was -3.13 (inactive); in test [12], -4.21 (inactive); in test [13] it was -3.02 (inactive); in test [14], -1.86 (inactive); in [16], 3.1 (inactive).
With `COc1ccc(C(=O)Nc2ccc(CN3C(=O)[C@]4(O[C@H](CCn5cc(CCO)nn5)[C@@H]([Si](C)(C)c5ccc(OC)cc5)[C@@H]4C)c4ccccc43)cc2)cc1`, the composite z-score in test [1] amounted to 0.263; in test [2] it was 0.259; in [3] it was 0.0331; in [4], 1.05; in test [5], 1.46; in [6], 0.485. In addition, the composite z-score is 1.09 in test [7]; -0.177 in test [9]; -0.0645 in [10]; 1.56 in test [11]; 0.961 in [15]; 0.201 in test [17]. The composite z-score in test [18] worked out at 1.65; in test [19], 1.08; in test [20] it was 0.14. The z-score in test [8] is -3.72 (inactive); in test [12] it was 1.42 (inactive); in test [13] it was -7.78 (inactive); in test [14] it was 1.13 (inactive); in test [16], 1.07 (inactive).
With `COc1ccc(-c2ccccc2[C@@H]2N[C@H](C(=O)O)CC[C@H]2C)cc1`, the composite z-score in [1] is -0.285; in test [2], -0.0323; in [3], -0.132; in test [4] it was 0.277; in [5], 0.244; in [6] it was -0.233. Further, the composite z-score in [7] was 0.424; in test [9], 0.0952; in [10], -0.134; in test [11], -0.408; in test [15], 0.47; in test [17] it was -0.05. The composite z-score was determined as 0.412 in [18], 0.412 in [19] and 0.0068 in test [20]. Further, the z-score in test [8] was -0.438 (inactive); in test [12], -0.306 (inactive); in test [13], -0.572 (inactive); in test [14], 0.492 (inactive); in [16], 0.189 (inactive).
For the molecule `CCc1cccc(NC(=O)O[C@H]2[C@H](OC(=O)Nc3ccccc3)[C@@H](OC(=O)Nc3ccccc3)[C@@H](OC)O[C@@H]2CO)c1`, the composite z-score in test [1] was -0.0679; in [2], 0.624; in [3] it was 0.216; in test [4] it was 1.17; in [5], 1.08; in test [6], 1.76. Besides, the composite z-score in test [7] is 1.39; in test [9], 0.891; in test [10], -0.0831; in [11] it was 1.54; in [15], 3.25; in test [17] it was -0.142. The composite z-score is 1.81 in test [18], 1.06 in test [19] and -0.0549 in test [20]. In addition, the z-score in [8] is 0.825 (inactive); in test [12] it was 1.77 (inactive); in [13], 2.57 (inactive); in test [14], 1.97 (inactive); in [16] it was -0.0576 (inactive).
